The text below walks through data of PubChem BioAssay (EPA / NIEHS).

The source holds several records for some structures; these can differ, active in one and inactive in another. Activity calls are given as the source filed them. Rule for the calls: active = hit-call score of the fitted dose curve at least 0.9, where 1 is the maximum; inactive = score below 0.9.

A short description of assay [1]: ATG_M_32_CIS: Attagene CIS-FACTORIAL HepG2 Assay for M32 Transcription Factor (Internal Marker) (AID 2282949).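 Note: background control marker of the multiplexed CIS panel rather than a real target.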 Particulars: HepG2 Attagene cis-factorial M32 reporter, mRNA; actives raise or lower the signal. A digest of the protocol: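 Following 24 h chemical exposure of HepG2 cells transiently expressing cis-promoter reporter constructs, reporter transcript levels were determined by RT-PCR with fluorescent labelling and capillary electrophoresis, then fitted bidirectionally against DMSO.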

The nature of assay [2]: ATG_M_06_CIS: Attagene CIS-FACTORIAL HepG2 Assay for M06 Transcription Factor (Internal Marker) (AID 2282950). Particulars: HepG2 Attagene CIS-FACTORIAL M06 internal marker reporter; actives raise or lower the signal. In a few lines:
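Cells (HepG2, transiently carrying cis-driven reporter units) receive chemical for 24 h before RNA isolation. Reporter cDNA is PCR-amplified, FAM-labelled by primer extension, HpaI-digested and sized on a capillary analyser.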

In assay [3] the target is Hypoxia-inducible factor 1-alpha (Homo sapiens) (UniProt Q16665). As to the kind of experiment: ATG_HIF1a_CIS: Attagene CIS-FACTORIAL HepG2 Assay for human Hypoxia Inducible Factor 1 (HIF1A) (AID 2282951). Particulars: HepG2 Attagene cis-factorial HIF1a reporter transcription; actives raise or lower the signal. A digest of the protocol: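 Fluorescence intensity of capillary-separated, 6-FAM-labelled reporter amplicons gives mRNA induction in HepG2 cells carrying transfected cis-promoter reporter units; cells exposed 24 h, responses fitted up or down from DMSO.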

Assay [4] concerns the target Hepatocyte nuclear factor 6 (Homo sapiens) (UniProt Q9UBC0). As to the kind of experiment: ATG_HNF6_CIS: Attagene CIS-FACTORIAL HepG2 Assay for human Hepatocyte Nuclear Factor 6 (HNF6) (AID 2282952). The conditions noted are these: HepG2 Attagene cis-factorial HNF6 reporter transcription; actives raise or lower the signal. A digest of the protocol: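 HepG2 cells transiently transfected with cis-element-driven multiple reporter transcription units, dosed 24 h; reporter mRNA quantified by RT-PCR, FAM primer extension, HpaI digestion and capillary electrophoresis; bidirectional fit versus DMSO baseline.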

In assay [5] the target is Heat shock factor protein 1 (Homo sapiens) (UniProt Q00613). Briefly: ATG_HSE_CIS: Attagene CIS-FACTORIAL HepG2 Assay for human Heat Shock Transcription Factor 1 (HSE) (AID 2282953). The conditions noted are these: HepG2 HSE cis-reporter, Attagene RNA transcription; actives raise or lower the signal. A digest of the protocol:
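Liver-derived HepG2 cells carry transiently introduced multiple reporter units governed by cis promoters. Reporter RNA measured 24 h post-dose through reverse transcription, PCR amplification, fluorescent labelling and capillary electrophoresis, normalised to DMSO.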

Assay [6] is described as follows: ATG_MRE_CIS: Attagene CIS-FACTORIAL HepG2 Assay for human Metal Responsive Element (MRE) (AID 2282954). Particulars: HepG2 MRE cis-reporter transcription, Attagene multiplex; actives raise or lower the signal. In a few lines:
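HepG2 cells transiently transfected with multiple cis-element reporter units measure endogenous MTF1-driven transcription. After 24 h compound exposure, reporter mRNA is quantified by RT-PCR with 6-FAM labelling, HpaI digestion and capillary electrophoresis; bidirectional fits versus DMSO.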

Assay [7] in a line: ATG_PBREM_CIS: Attagene CIS-FACTORIAL HepG2 Assay for human Phenobarbital-responsive Enhancer Module (PBREM) (AID 2282955). Particulars: HepG2 PBREM cis-reporter, Attagene multiplexed transcription; actives raise or lower the signal. In a few lines: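 Cells were transfected with cis-element reporter units and treated for 24 h, after which RNA was extracted and reporter transcripts measured by RT-PCR and capillary electrophoresis.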

Assay [8] deals with Paired box protein Pax-6 (Homo sapiens) (UniProt P26367). Briefly: ATG_Pax6_CIS: Attagene CIS-FACTORIAL HepG2 Assay for human Paired Box 6 (PAX6) (AID 2282956). The conditions noted are these: HepG2 CIS-FACTORIAL PAX6 reporter transcription, RNA readout; actives raise or lower the signal. A digest of the protocol: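 Multiplexed cis-reporter HepG2 system; 24 h treatment; reporter mRNA read by RT-PCR/CE fluorescence; bidirectional fit vs DMSO.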

Assay [9] can be described thus: ATG_PXRE_CIS: Attagene CIS-FACTORIAL HepG2 Assay for human Pregnane X Receptor Element (PXRE) (AID 2282957). Particulars: HepG2 Attagene CIS-FACTORIAL PXRE reporter, mRNA; actives raise or lower the signal. A digest of the protocol:
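HepG2 cells transiently transfected with cis-regulated multiple reporter transcription units; endogenous factor activity measured as reporter mRNA 24 h after dosing. RT-PCR, fluorescent primer extension, HpaI digestion, capillary electrophoresis; bidirectional fit versus DMSO baseline.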

Assay [10] in a line: ATG_PPRE_CIS: Attagene CIS-FACTORIAL HepG2 Assay for human Peroxisome Proliferator-activated Response Element (PPRE) (AID 2282958). Particulars: HepG2 PPRE cis-element reporter, Attagene transcription factor profiling; actives raise or lower the signal. In a few lines: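 In this cell-based multiplex, a PPRE cis element drives a reporter sequence in transiently transfected HepG2 cells. Following 24 h treatment, labeled cDNA amplicons are sized and quantified by capillary electrophoresis, with DMSO defining baseline.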

A short description of assay [11]: ATG_RORE_CIS: Attagene CIS-FACTORIAL HepG2 Assay for human RAR-related Orphan Receptor Element (RORE) (AID 2282959). The conditions noted are these: HepG2 Attagene cis-factorial RORE reporter, mRNA; actives raise or lower the signal. In a few lines:
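Endogenous factor activity at a cis response element is read as reporter transcript levels in HepG2 cells, 24 h post-dose. Transcripts are quantified by RT-PCR with capillary electrophoresis, and data fitted in both directions against DMSO.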

Assay [12] is described as follows: ATG_Sox_CIS: Attagene CIS-FACTORIAL HepG2 Assay for human SRY-box transcription factor (SOX) (AID 2282960). The conditions noted are these: HepG2 Attagene cis-factorial SOX reporter, mRNA; actives raise or lower the signal. In a few lines:
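Measures mRNA induction of a SOX1-associated reporter in HepG2 after 24 h dosing. Fluorescently labelled RT-PCR fragments are separated by capillary electrophoresis, and gain or loss relative to DMSO control is fitted.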

Assay [13] has as its target Transcription factor Sp1 (Homo sapiens) (UniProt P08047). Briefly: ATG_Sp1_CIS: Attagene CIS-FACTORIAL HepG2 Assay for human Specificity Protein 1 (Sp1) (AID 2282961). The conditions noted are these: HepG2 Sp1 cis-reporter transcription, actives raise or lower the signal. In a few lines:
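Cells: HepG2, transiently transfected with cis-regulated multiplexed reporters. Exposure: 24 h. Detection: reporter transcripts amplified, fluorescently labeled, restriction-digested and sized by capillary electrophoresis. Analysis: bidirectional fit relative to DMSO.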

A short description of assay [14]: ATG_SREBP_CIS: Attagene CIS-FACTORIAL HepG2 Assay for human Sterol Regulatory Element Binding (SREBP) (AID 2282962). Particulars: HepG2 Attagene cis-factorial SREBP reporter, mRNA; actives raise or lower the signal. In a few lines: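 mRNA induction of transfected cis-promoter reporters in HepG2 cells, 24 h post-dose. Detection: RT-PCR with 6-FAM-labelled products, HpaI digest, capillary electrophoresis. DMSO served as negative control and baseline.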

For assay [15], the target named is Signal transducer and activator of transcription 3 (Homo sapiens) (UniProt P40763). Briefly: ATG_STAT3_CIS: Attagene CIS-FACTORIAL HepG2 Assay for human Signal Transducer and Activator of Transcription 3 (STAT3) (AID 2282963). The conditions noted are these: HepG2, Attagene cis-factorial STAT3 reporter transcription; actives raise or lower the signal. In a few lines: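 HepG2 cells transiently transfected with cis-element-driven multiple reporter transcription units; after 24 h chemical exposure, reporter mRNA measured by RT-PCR, 6-FAM primer-extension labelling, HpaI digestion and capillary electrophoresis. Bidirectional fitting versus DMSO baseline.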

A short description of assay [16]: ATG_TA_CIS: Attagene CIS-FACTORIAL HepG2 Assay for human TA Basal Promoter (AID 2282964). Particulars: HepG2 Attagene CIS-factorial TA basal promoter reporter; actives raise or lower the signal. In a few lines: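 Background internal-marker endpoint from a 52-component HepG2 cis-reporter panel. Cells treated 24 h; reporter transcripts quantified via RT-PCR and CE fluorescence against DMSO baseline.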

The nature of assay [17]: ATG_TCF_b_cat_CIS: Attagene CIS-FACTORIAL HepG2 Assay for human T-Cell-Factor with beta-catenin (TCF/b-cat) (AID 2282965). The conditions noted are these: HepG2 TCF/beta-catenin cis-reporter transcription, actives raise or lower the signal. A digest of the protocol: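 HepG2 cells transiently transfected with multiple cis-promoter-regulated reporter transcription units, so endogenous transcription factor activity is measured. Reporter mRNA read 24 hours after dosing by RT-PCR, fluorescent labelling and capillary electrophoresis; bidirectional fitting against DMSO.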

Assay [18] can be described thus: ATG_TAL_CIS: Attagene CIS-FACTORIAL HepG2 Assay for human TAL Basal Promoter (AID 2282966).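 Note: background control endpoint measuring basal TAL promoter reporter mRNA not a specific factor.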 The conditions noted are these: HepG2 Attagene cis-factorial TAL promoter reporter; actives raise or lower the signal. In a few lines:
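HepG2 cells were transiently transfected with promoter-driven multiplexed reporter units and dosed for 24 h. Reporter mRNA was measured by RT-PCR with capillary electrophoresis fluorescence; bidirectional fits used DMSO as baseline, serving as a background control.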

Assay [19] is described as follows: ATG_TGFb_CIS: Attagene CIS-FACTORIAL HepG2 Assay for human Transforming Growth Factor (TGF) (AID 2282967). Particulars: HepG2 Attagene CIS TGFb reporter, mRNA transcription; actives raise or lower the signal. A digest of the protocol:
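Liver HepG2 line, cis-factorial reporter panel, 24 h dosing. Quantitation: RT-PCR products labeled with 6-FAM, cut with HpaI, resolved by capillary electrophoresis; DMSO-referenced bidirectional analysis.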

Assay [20] is described as follows: ATG_VDRE_CIS: Attagene CIS-FACTORIAL HepG2 Assay for human Vitamin D Receptor Element (VDRE) (AID 2282968). The conditions noted are these: HepG2 VDRE cis-reporter transcription, actives raise or lower the signal. A digest of the protocol: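 HepG2 cells transiently transfected with cis-element reporter units, dosed 24 h; reporter mRNA measured by RT-PCR, 6-FAM labeling, HpaI digestion and capillary electrophoresis. Activity fitted bidirectionally against DMSO baseline.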

Transcription factor Sp1 (Homo sapiens), sequence (P08047 whole entry, looked up): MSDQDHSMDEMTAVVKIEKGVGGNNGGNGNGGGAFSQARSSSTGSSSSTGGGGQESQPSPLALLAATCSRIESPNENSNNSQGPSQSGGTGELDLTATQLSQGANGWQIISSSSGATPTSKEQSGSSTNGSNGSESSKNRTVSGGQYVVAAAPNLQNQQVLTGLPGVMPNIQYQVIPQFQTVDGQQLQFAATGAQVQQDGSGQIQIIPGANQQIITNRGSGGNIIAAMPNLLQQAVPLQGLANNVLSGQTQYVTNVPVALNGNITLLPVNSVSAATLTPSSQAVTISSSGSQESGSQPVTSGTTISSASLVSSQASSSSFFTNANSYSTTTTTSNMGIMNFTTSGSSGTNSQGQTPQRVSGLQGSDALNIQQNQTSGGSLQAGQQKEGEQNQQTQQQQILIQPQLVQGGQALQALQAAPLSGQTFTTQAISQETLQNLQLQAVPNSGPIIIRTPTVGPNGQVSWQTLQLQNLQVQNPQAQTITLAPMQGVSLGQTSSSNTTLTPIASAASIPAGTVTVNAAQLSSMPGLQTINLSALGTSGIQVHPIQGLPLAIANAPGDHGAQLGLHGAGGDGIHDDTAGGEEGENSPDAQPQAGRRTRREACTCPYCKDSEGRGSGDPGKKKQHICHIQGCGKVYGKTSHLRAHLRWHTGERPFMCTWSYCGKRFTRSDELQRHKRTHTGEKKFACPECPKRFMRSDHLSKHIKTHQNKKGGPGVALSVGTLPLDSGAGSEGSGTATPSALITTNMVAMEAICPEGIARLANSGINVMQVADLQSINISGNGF
Hypoxia-inducible factor 1-alpha (Homo sapiens), sequence (Q16665 whole entry, looked up): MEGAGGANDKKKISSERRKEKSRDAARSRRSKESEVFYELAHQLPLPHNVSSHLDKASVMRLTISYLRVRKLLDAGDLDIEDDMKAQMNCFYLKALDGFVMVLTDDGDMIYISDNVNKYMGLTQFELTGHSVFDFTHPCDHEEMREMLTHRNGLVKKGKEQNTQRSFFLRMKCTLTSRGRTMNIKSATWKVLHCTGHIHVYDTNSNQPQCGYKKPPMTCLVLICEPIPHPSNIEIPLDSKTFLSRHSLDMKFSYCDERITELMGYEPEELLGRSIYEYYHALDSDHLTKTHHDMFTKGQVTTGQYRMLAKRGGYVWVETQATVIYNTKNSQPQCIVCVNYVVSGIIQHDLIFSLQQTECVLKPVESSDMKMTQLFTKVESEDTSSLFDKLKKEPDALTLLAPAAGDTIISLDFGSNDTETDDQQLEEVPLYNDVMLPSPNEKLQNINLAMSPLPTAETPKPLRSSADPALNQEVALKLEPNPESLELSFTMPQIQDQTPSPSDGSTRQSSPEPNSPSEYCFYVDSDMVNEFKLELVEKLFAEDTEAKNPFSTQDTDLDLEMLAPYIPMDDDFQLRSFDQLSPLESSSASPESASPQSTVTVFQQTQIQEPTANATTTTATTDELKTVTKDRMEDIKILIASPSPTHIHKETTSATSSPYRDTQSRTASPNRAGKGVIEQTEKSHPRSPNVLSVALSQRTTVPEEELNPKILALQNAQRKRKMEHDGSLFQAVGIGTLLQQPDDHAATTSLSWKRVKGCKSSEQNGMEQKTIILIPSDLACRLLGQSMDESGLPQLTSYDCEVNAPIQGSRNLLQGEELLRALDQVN
Hepatocyte nuclear factor 6 (Homo sapiens), sequence (Q9UBC0 whole entry, looked up): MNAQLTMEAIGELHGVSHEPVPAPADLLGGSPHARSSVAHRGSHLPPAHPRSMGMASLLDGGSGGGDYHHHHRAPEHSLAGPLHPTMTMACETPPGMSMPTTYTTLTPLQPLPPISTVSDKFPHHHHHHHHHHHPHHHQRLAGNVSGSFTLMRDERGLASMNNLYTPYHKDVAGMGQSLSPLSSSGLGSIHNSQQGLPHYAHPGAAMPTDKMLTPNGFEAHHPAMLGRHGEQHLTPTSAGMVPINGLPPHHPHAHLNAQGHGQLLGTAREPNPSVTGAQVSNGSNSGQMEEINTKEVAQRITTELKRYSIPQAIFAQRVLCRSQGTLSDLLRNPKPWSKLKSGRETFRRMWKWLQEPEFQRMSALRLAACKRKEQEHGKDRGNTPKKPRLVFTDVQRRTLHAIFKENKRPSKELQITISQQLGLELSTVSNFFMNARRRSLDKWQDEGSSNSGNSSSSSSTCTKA
Paired box protein Pax-6 (Homo sapiens), sequence (P26367 whole entry, looked up): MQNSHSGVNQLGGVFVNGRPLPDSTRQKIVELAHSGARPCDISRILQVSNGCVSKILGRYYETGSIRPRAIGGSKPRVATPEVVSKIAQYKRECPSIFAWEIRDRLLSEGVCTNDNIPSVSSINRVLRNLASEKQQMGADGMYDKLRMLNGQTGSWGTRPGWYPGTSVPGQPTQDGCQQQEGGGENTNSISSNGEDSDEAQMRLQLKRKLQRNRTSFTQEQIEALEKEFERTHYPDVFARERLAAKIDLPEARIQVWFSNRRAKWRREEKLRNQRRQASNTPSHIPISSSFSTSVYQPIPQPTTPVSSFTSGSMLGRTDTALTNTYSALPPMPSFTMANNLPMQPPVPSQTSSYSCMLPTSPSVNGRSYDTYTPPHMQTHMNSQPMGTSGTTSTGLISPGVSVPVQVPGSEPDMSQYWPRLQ
Signal transducer and activator of transcription 3 (Homo sapiens), sequence (P40763 whole entry, looked up): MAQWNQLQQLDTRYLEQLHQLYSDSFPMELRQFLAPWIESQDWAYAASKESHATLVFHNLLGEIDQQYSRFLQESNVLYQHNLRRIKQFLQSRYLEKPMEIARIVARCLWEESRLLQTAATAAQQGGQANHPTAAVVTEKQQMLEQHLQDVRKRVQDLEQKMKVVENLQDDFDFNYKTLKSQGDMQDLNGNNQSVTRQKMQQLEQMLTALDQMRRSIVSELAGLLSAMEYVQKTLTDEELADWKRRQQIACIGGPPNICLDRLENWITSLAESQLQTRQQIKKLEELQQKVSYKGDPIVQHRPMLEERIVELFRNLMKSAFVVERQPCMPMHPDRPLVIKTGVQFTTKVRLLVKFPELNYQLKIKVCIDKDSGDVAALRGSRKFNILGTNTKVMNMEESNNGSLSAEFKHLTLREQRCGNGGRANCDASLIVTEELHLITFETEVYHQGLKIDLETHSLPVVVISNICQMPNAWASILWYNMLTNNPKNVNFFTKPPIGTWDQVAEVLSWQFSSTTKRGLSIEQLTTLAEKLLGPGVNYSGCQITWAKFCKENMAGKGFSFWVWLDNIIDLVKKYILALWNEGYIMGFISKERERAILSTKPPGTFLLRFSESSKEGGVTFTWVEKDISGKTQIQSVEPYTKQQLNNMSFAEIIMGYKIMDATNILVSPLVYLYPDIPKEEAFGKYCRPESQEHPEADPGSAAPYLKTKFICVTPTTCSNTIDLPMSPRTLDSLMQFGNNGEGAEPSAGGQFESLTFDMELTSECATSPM
Heat shock factor protein 1 (Homo sapiens), sequence (Q00613 whole entry, looked up): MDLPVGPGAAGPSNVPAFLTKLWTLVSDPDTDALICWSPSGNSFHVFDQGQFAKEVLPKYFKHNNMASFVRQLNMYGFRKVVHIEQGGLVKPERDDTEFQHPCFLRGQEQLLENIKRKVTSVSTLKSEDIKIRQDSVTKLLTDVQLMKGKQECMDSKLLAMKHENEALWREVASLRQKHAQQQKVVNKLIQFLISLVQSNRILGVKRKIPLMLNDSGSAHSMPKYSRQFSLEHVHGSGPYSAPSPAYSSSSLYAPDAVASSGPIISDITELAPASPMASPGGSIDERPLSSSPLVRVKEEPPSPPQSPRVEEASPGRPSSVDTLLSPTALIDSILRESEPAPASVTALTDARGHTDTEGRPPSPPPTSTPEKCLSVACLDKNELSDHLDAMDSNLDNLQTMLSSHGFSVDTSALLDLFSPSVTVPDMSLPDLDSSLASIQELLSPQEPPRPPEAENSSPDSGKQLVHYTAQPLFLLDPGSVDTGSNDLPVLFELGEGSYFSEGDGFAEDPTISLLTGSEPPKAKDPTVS

For the compound `OC[C@@H](O)[C@H]1O[C@@H]2O[C@H](C(Cl)(Cl)Cl)O[C@@H]2[C@H]1O`, the call in assay [1], in [2], in assay [3], in assay [4], in assay [5] and in [6] was inactive. Besides, the result in assay [7], in assay [8], in assay [9], in [10], in [11] and in assay [12] was inactive. In addition, the call in assay [13], in [14], in assay [15], in assay [16], in [17] and in [18] was inactive. In assay [19], the compound was called inactive.
For `Cc1ccc(CCl)cc1`, the compound was called inactive in assay [1], in assay [2], in assay [3], in assay [4], in assay [5] and in assay [6]. In addition, the outcome in [7], in assay [8], in assay [9], in assay [10], in assay [11] and in assay [12] was inactive. Moreover, the compound was classed as inactive in assay [13], in assay [14], in assay [15], in assay [16], in assay [17] and in assay [18]. The compound was called inactive in [19] and in assay [20].
By AC50 is commonly meant the midpoint of the concentration-response curve, whichever way the signal moves. With `CCCCCCCCCCCCOS(=O)(=O)O`, the call in assay [1], in assay [2], in assay [3], in [4], in assay [6] and in assay [8] was inactive. The outcome in [9], in [13], in assay [14], in [15], in [16] and in [17] was inactive. Also, the compound was called inactive in [18] and in assay [19]. Moreover, the AC50 in [3] was 11.1 µM (active); in assay [6], 2.2 µM (active); in assay [15] it was 11.1 µM (active).
In the case of `CCOP(=O)(OCC)OC(=CCl)c1ccc(Cl)cc1Cl`, the compound was classed as inactive in assay [1], in [2], in [3], in [4], in [5] and in assay [6]. The outcome in [8], in assay [10], in [11], in assay [12], in [13] and in [14] was inactive. Moreover, the outcome in [15], in assay [16], in assay [17], in assay [18] and in assay [19] was inactive. In addition, the AC50 in assay [7] was 6.62 µM (active); in [9], 0.754 µM (active); in [20], 1.83 µM (active).
